Laboratory results reported in the supplement of paper PMC6555819.

Each sequence was assayed on VDR:RXRa (NR concentration 270 nM, RXRa partner concentration 90 nM) (assay: PBM binding z-score (relative to random genomic background probes); higher = stronger binding; sequences stand for … in GC…GCGATTGACAGCGTAGAATGAAGG).
Description: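 Protein-binding microarray (Agilent 4x180K custom design, double-stranded 60-nt probes: 5' GC cap, 34-nt variable region, 24-nt constant primer region; full probe sequence given). Purified or IVT nuclear receptor:RXRα heterodimers (3:1 NR:RXRα, mostly 270:90 nM) or homodimers were incubated for 1 h in PBS with 2% milk and no ligand, then detected with Alexa488 antibodies. Fluorescence from o1-orientation probes (~5 replicates averaged) was converted to z-scores against 500 random hg19 background probes. Variable regions are seed direct-repeat (DR0–DR5) sites, all their single-nucleotide variants and half-site ablations.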

Row | Sequence | PBM binding z-score
1 | GGAACGAGGGCAAACTTGATAGCATCTGTCGACG | 1.42
2 | GGATCGAGGGCATTCGAGTTGATAGCATGGCGAT | 3.52
3 | TAGCCTAGGTCAGATCCGGCCAGTATACGCTATA | 0.403
4 | CCTACTGGGCCATCAGGTCCTTGATATCAACGTT | -0.0448
5 | CCTTACGGGTCACGACGTTATAGCACGACGAGCG | 3.73
6 | CGCACTAGGTCAGAACAGGACAGTGAAGGATGAT | 0.776
7 | GCTGGTAGGTCAACTGATGGTCAGCTAAAGCTCG | 2.01
8 | GTACCAAGGTGAATAGGTCGATGATGAGTAGGCG | 0.674
9 | CCTGCAAGGTCATGGTCAGCTAATCTACAGTATG | 4.76
10 | ATATGTAGTTTAAGGGTCATTCAGGTTGGTTCGC | 5.34
11 | GGAACGAGGGCATTCGAGTTGATAGCTTGGCGAT | 3.55
12 | CTACCAAGGTGAACACGGTCGTTGATTACTATTC | 3.01
13 | ACCTACGGGTCAACGAGGTTATAGCACGCGTATA | 7.64
14 | GCTAGTTCGTCAGTAAAAGGTCACACACCGGTCG | 4.28
15 | ACTATTAGTTGAGACGAGAGCAACCGATAGGTTG | 0.00985
16 | TCTTGGAGATCAATAGAGGTTAAGAAAGTGCGCT | 2.08
17 | TCGAGTAGATTAGGGGCATTCAGAATGGCGTCGA | 0.295
18 | ATATGTAGGTTATCGAGTCATTCAGTTTGCGCAT | 1.72
19 | GCCGCTAGGTCAGGTTGGTCAGCTAACGGGTACG | 0.54
20 | CGTCAAAGTTCAACTAAGGTATCGTAAAGCACGC | 4.28

Row | Sequence | PBM binding z-score
21 | CCTACTGGGCCAAATAGGTCATTGATGCCGATAA | 2.51
22 | CGTCCAAGGTCAATGCTAGGTCAGTTAAAGCATT | 5.01
23 | CCTAGTTGGTCAAGATCACACACGCTATAGGTAC | 0.862
24 | TCAGACAGGTGAAGGTAGCTCAGGTACGCAGTCG | 0.353
25 | ATCGAAAGGTCGTCAGGTGAGTATACAGAAAGGC | 3.72
26 | TAGCCTAGGCCATGCGGGCCAGTATAGTGTCGGC | -1.04
27 | CGTGCAAGGTCAATGCTAGGTCAGTGAAAGCATT | 5.24
28 | TCATATAGGTAATACAGGTTAAAGTCGGCATCTA | 1.88
29 | GCTCGGAGGACAAGGTAAGAGCTTTGTCCGTAGA | -0.675
30 | CGTCTAAGTTCAACTAAGGTAACGTAAAGCACGC | 4.12
31 | TCTATCAGTTGATTAGGGCAACCGAAACAGCGGA | 0.419
32 | CCTACAGGGCCATTCAGAGGTCATTGATCATATG | 4.57
33 | CGTCCAAGGTCATAGGAGGCCAGTGAAGACAGAT | 4.93
34 | TCGTGTAGATCAAGCAGGTTAAGAAAGCCTGAGT | 0.56
35 | ACTATTGGTTGAGACGAGGGCAACCGATAGGTTG | 0.873
36 | CATACAGGGTCAGCTAGGCCAGAATAGGGACGGC | 3.8
37 | CCTTACGGATCACTCCAGGTTATAGCATCGGAGT | 0.59
38 | CGAACTAGCTCATTGACAGGACAGTGAATAGTAA | -0.486
39 | CTCGAAAGGTCGTGCTCAGGTGAGGATACCAAAC | 3.3
40 | CCTTACGGGTCACTCCAGGTTATGGCATCGGAGT | 4.08
